# In the supplement of paper PMC9950053:
# Structures can show the parent of a compound that is named as a salt.
# System: Danio rerio larvae (5 dpf)
# Assay: combined upward orientation toward moving lines (periods 7-14) minus DMSO control (percentage points); higher = more orientation with moving lines than DMSO larvae
# Settings: 10 µM; exposure time: 3 h pre-incubation + 3 h imaging
# Protocol: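 Wild-type 5 dpf zebrafish larvae (n=48 per drug, 96-well plates, 28.5 °C) were exposed to Tocris FDA-approved library compounds at 10 µM (0.1% DMSO) for 3 h before and 3 h during imaging. Images were taken every 6 s during visual and acoustic stimuli, and larvae were tracked with Z-LaP Tracker. Each measure is the treated-group mean minus the DMSO control mean (n=844), in percentage points. This mapping covers compounds with 5-character plate codes.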
row,Compound,combined upward orientation toward moving lines
1,COc1ccc(C(CN(C)C)C2(O)CCCCC2)cc1 (stereo unspecified) [Venlafaxine hydrochloride],0.349
